Results published in PubChem BioAssay (NCATS).
Results filed as inconclusive are left out. Unless noted, calls come from the whole dose curve; as a rule, active = well fitted curve in either direction with a large enough effect (not every such curve was filed as active); inconclusive = small, poorly fitted or top-dose-only effect, or another doubt; inactive = flat fitted curve, though single readings scatter.

Key:
[1] = NFAT Signaling Pathway (AID 444); conditions: Jurkat NFAT-bla M1, carbachol, beta-lactamase ratio, 5 h; at 17.2 µM (top of the series) unless noted;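 note: carbachol stimulus at about its EC50 of 1 µM final; % is set by controls: 0 for no effect and ±100 for the full control effect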
Procedure, shortened: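 Read-out: CCF4 FRET ratio (460 nm/530 nm) after 1 h RT dye loading, used for %activity and AC50 from titration series. Cells: Jurkat NFAT-β-lactamase/M1 line, treated with compound plus 1 uM carbachol for 5 h, 37 °C.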

[2] = Stat Signaling Pathway (AID 446); conditions: ME-180 (cervical carcinoma) SIE beta-lactamase reporter, IL-6 stimulated, 5 h; at 17.2 µM (top of the series) unless noted;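 note: ME-180 cervical cancer cells given 40 pM IL-6 alongside compound; SIE-controlled beta-lactamase reporter measured as 460/530 nm FRET emission ratio; % is set by controls: 0 for no effect and ±100 for the full control effect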
Procedure, shortened: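 Normalization used AC90 stimulation (300 pM IL-6) and AC90 inhibition (125 nM pan-JAK inhibitor at 40 pM IL-6). The underlying signal is SIE-driven beta-lactamase in ME-180 cells after 5 h IL-6 exposure with compound.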

[3] = molecular target: Glucocorticoid receptor (Homo sapiens) (UniProt P04150); test: GR-GFP Redistribution (AID 450;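 active = compounds whose dose series gives a full or clear partial fitted curve of increased nuclear translocation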; note: potency is the fitted concentration of half-maximal effect); conditions: U2OS GR-GFP nuclear translocation, laser cytometry, 2 h; series mostly up to 20.6 µM
Chain of Glucocorticoid receptor (Homo sapiens) (P04150 whole entry, looked up): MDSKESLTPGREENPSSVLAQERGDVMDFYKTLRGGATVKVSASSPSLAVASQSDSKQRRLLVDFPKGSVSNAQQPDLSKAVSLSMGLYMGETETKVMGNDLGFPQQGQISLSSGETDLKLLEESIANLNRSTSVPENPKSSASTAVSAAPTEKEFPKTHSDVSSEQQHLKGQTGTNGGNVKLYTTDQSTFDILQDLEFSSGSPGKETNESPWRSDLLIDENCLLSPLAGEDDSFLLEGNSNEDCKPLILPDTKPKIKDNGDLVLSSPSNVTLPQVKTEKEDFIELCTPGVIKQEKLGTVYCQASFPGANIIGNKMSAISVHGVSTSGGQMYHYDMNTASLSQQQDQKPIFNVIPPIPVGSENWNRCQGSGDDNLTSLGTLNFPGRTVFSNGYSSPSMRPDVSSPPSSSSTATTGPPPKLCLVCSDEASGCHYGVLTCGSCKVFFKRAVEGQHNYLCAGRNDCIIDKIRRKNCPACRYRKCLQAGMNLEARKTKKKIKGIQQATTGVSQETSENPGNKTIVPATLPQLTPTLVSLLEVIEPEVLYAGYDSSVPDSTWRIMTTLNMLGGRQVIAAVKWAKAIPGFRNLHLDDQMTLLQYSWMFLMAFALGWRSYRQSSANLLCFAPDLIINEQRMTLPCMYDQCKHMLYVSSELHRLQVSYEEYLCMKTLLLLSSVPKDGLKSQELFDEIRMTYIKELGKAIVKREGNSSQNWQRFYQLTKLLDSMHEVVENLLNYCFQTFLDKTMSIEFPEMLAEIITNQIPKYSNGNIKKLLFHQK

CCN1CCc2c(C#N)c(N3CCCCC3)nc(N3CCOCC3)c2C1
inactive: activity change, negative = inhibition [1] -1.02% | activity, negative = inhibition [2] 18.4% | Potency [3] > 20.6 µM
